This note sets out measurements from PubChem BioAssay (NCATS).

Experiment [1] is described as follows: qHTS for Activators of Parkin Expression: LOPAC Validation Assay (FLuc Reporter) (AID 720573). Conditions: Cell line, PRKN promoter firefly luciferase reporter, vehicle wells = 0, positive control = 100%; series mostly up to 46.1 µM. Put shortly: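 FLuc signal from Parkin-promoter coincidence reporter neuronal cells, normalized to DMSO and positive control (100%). Cells (1,500/well) pre-incubated 24 h, then exposed to LOPAC compounds in 7-point dose response for 24 h at 37 C, 5% CO2.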

The target in experiment [2] is T1, Hexokinase-4 (Homo sapiens) + Glucokinase regulatory protein (Homo sapiens) (UniProt P35557+Q14397). Description: qHTS assay for inhibitors of recombinant human GCK-GKRP interaction: Diaphorase-coupled assay (AID 743205). Particulars: G6PDH/diaphorase resorufin fluorescence; series mostly up to 57.5 µM. The method, boiled down:
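A kinetic fluorescence read (Ex 525/Em 590 nm, every minute for 30 minutes) tracked resorufin from a G6PDH-diaphorase coupled GCK reaction. It contained 10 nM GST-GCK, 10 nM FLAG-GKRP, 5 mM glucose, 0.4 mM ATP in Hepes pH 7.6. Normalized to with/without-enzyme DMSO controls.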

The target of experiment [3] is T1, Hexokinase-4 (Homo sapiens) + Glucokinase regulatory protein (Homo sapiens). Description: qHTS assay for inhibitors of recombinant human GCK-GKRP interaction: ADP-Glo assay (AID 743206).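 Note: plate controls were DMSO plus enzyme for no effect and no enzyme for full effect.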 Conditions: ADP-Glo luminescence, 60 min, 0% = vehicle-only wells with enzyme present; series mostly up to 76.9 µM. The method, boiled down:
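GST-GCK and FLAG-GKRP (15 nM each in the dispensed mix, with 2 uM S6P) react with 0.4 mM ATP and 5 mM glucose (final) in Hepes pH 7.6 for 60 min at room temperature. ADP is measured by ADP-Glo luminescence.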
(In qHTS, concentration-response curves come from the screen itself.)

For experiment [4] the target is unchanged. Description: qHTS assay for inhibitors of recombinant human GCK-GKRP interaction: HTRF assay (AID 743207).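 Note: 0% = DMSO with GCK present and -100% = DMSO wells lacking GCK.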 Conditions: recombinant GCK-GKRP HTRF binding, 60 min; series mostly up to 57.5 µM. Put shortly:
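After 60 min equilibration at room temperature with anti-FLAG XL665 and anti-GST antibodies, FRET ratio (665/615 nm, excitation 320 nm) was read. Proteins: GST-GCK and FLAG-GKRP, each 5 nM, plus 2 uM S6P, pH 7.1 buffer; GCK-free wells define minimum signal.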

The nature of experiment [5]: qHTS Assay for Identifying Gametocytocidal Compounds (AID 743244).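 For max response: % is set by controls: 0 for no effect and ±100 for the full control effect; actives lower the fluorescent signal which means gametocytes are killed.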 Note: potency is the fitted concentration of half-maximal effect. Conditions: P. falciparum 3D7 stage III-V gametocytes, alamarBlue, 72 h; max response: stronger effect = lower value. Put shortly:
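P. falciparum 3D7 stage III–V gametocytes (20,000 cells/well) were exposed to compounds for 72 h at 37 °C, 5% CO2. AlamarBlue was then added for 24 h; decreased resorufin fluorescence (Ex 525/Em 598 nm) indicated loss of viability.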

Experiment [6] can be described thus: qHTS assay for measurement of the activity of small molecule inhibitors on Zika virus induced Caspase-3 activity in human iPSC derived neural progenitor cells (hNPCs) (AID 1224857). Note: % of control where 0% means no effect; nearly all actives have a fitted effect of over 65% in size. Conditions: hNPCs ZIKV-induced caspase-3/7, Caspase-Glo luminescence, 6 h; series mostly up to 45.7 µM. Put shortly:
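hNPCs seeded 350 cells/well, cultured 16–20 h; compounds added 1 h before ZIKV (2 FFU/cell), 37 C 6 h. Caspase-Glo 3/7 luminescence after 30 min RT; % inhibition from induction scaled to uninfected (0%) and infected (100%) wells.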

The nature of experiment [7]: qHTS assay for measurement of the activity of small molecule inhibitors on Zika virus induced Caspase-3 activity in human astrocytoma cells (AID 1224859).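 Note: plate controls were ZIKV-infected untreated cells for no effect and uninfected cells for full effect.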 Particulars: SNB-19 ZIKV-induced caspase-3/7, luminescence, 6 h; series mostly up to 45.7 µM. Put shortly: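 Luminescence read-out (Caspase-Glo 3/7, 30 min RT) of caspase activity in SNB-19 cells infected 6 h with ZIKV, 2 FFU/cell, after 1 h compound pretreatment; % inhibition from induction normalised to uninfected (0%) and infected (100%) wells.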

Experiment [8] can be described thus: qHTS assay to identify small molecule inhibitors of chordoma cells - UCH-1 (AID 1259355). Note: % is set by controls: 0 for no effect and ±100 for the full control effect; nearly all actives have a fitted effect of over 55% in size. Conditions: UCH-1 chordoma viability, CellTiter-Glo, 48 h, combination; series mostly up to 46.1 µM. The method, boiled down: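 Luminescent ATP read-out (CellTiter-Glo, 30min at room temperature) measured viability of UCH-1 cells exposed for 48hr to test drugs at 15 concentrations, co-dosed with a five-agent combination of auranofin, camptothecin, doxorubicin, rubitecan and topotecan.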

Experiment [9] can be described thus: qHTS profiling for inhibitors of Plasmodium falciparum (3D7) proliferation (AID 743322; call rule not given here;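 note: infected erythrocytes exposed to compound for 72 h before lysis; 100% = DMSO vehicle wells and 0% = 0.29 µM artemisinin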). Particulars: P. falciparum 3D7 proliferation; at 28.7 µM (top of the series). The method, boiled down:
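Erythrocytes infected with P. falciparum (0.3% parasitemia, 2.5% hematocrit) incubated with compounds 72 h at 37 C, 5% CO2. Lysis with saponin/Triton buffer containing SYBR Green I, overnight at room temperature in the dark; DNA fluorescence (485/535 nm) normalised to 0.29 uM artemisinin and DMSO.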

Experiment [10] can be described thus: qHTS profiling for inhibitors of Plasmodium falciparum (DD2) proliferation (AID 743323; call rule not given here). Conditions: lower = more inhibition; at 28.7 µM (top of the series). The method, boiled down: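 Parasite proliferation measured via DNA-dye fluorescence, as uninfected erythrocytes lack DNA. Cultures at 0.3% parasitemia and 2.5% hematocrit incubated 72 h with compound; signal scaled between vehicle and 0.29 uM artemisinin wells.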

Records with an inconclusive call do not appear. Calls of active or inactive are those of the source. Unless noted, calls come from the whole dose curve; as a rule, active = well fitted curve in the direction sought with a large enough effect; inconclusive = small, poorly fitted or top-dose-only effect, or another doubt; inactive = no such curve, though single readings can be large; an effect the other way counts as inactive or inconclusive.

T1 sequence (P35557 whole entry, looked up): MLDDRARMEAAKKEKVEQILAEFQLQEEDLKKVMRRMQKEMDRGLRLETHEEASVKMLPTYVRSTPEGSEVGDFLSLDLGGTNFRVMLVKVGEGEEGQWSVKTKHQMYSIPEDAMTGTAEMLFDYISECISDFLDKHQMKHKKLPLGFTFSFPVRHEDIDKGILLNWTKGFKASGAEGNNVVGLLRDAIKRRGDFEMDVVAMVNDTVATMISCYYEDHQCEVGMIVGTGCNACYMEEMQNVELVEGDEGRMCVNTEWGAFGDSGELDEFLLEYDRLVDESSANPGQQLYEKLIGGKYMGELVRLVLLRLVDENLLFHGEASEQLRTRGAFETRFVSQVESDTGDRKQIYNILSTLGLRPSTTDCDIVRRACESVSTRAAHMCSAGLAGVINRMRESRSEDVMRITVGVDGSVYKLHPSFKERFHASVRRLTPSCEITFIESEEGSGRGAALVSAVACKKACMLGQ
T1 sequence (Q14397 whole entry, looked up): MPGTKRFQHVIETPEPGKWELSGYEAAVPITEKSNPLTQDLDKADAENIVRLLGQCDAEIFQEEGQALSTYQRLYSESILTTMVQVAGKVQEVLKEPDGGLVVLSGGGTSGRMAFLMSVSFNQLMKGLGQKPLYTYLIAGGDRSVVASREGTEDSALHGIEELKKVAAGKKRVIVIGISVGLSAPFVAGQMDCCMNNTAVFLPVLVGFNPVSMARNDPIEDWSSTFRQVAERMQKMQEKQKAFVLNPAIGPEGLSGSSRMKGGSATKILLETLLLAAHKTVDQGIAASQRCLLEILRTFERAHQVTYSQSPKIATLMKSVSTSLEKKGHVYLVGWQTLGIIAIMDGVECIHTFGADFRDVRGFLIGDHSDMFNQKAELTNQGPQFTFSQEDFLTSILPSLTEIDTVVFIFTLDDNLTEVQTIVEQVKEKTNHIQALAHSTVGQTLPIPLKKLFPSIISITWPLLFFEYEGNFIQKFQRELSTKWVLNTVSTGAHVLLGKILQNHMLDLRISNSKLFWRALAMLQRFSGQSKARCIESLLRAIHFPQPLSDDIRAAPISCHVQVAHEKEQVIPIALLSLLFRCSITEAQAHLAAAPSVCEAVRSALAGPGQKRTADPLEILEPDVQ

As to `C[C@H](N)Cc1cccc(C(F)(F)F)c1`, the compound was classed as inactive in experiment [1], in experiment [3], in experiment [4] and in experiment [7]. Besides, the Potency entry in [2] and in experiment [6] was “inactive” each time. In experiment [5], the max response is 11.9% (inactive).

Turning to `CC(C)(O)[C@@H]1[C@H]2OC(=O)[C@@H]1[C@]1(O)C[C@H]3O[C@]34C(=O)O[C@H]2[C@]14C` (tested in a mixture with another compound), the Potency entry in experiment [6] was “inactive”.

As to `c1ccc2cc(CC3=NCCN3)ccc2c1`, the compound was classed as inactive in experiment [1], in [3], in experiment [4] and in experiment [7]. In addition, the Potency entry in experiment [2] and in [6] was “inactive” each time.

`C[C@H]1C2Cc3ccc(O)cc3[C@@]1(C)CCN2CC1CC1`: in experiment [6], the Potency result is “inactive”.

On to `CC(C)(C)c1o[nH]c(=O)c1CC(N)C(=O)O` (centres undefined), for which the result in experiment [1], in experiment [3], in experiment [4] and in experiment [7] was inactive. The Potency entry in experiment [2] and in experiment [6] was “inactive” each time. Moreover, the max response in [5] was 2.4% (inactive).

Turning to `CCCN1CC[C@@H]2c3cc(O)ccc3CC[C@@H]21`, the call in [1], in experiment [3], in experiment [4] and in experiment [7] was inactive. Further, the Potency result in [2] and in [6] was “inactive” in each case. Moreover, the max response in [5] was 20.4% (inactive).

Regarding `C[N+]1(C)C2CCC1CC(OC(=O)c1c[nH]c3ccccc13)C2` (centres undefined), the compound was called inactive in [1], in experiment [3], in experiment [4] and in experiment [7]. The Potency result in experiment [2] and in [6] was “inactive” throughout. In addition, the max response in experiment [5] is -2.89% (inactive).

On to `O=P(O)(O)C(Cl)(Cl)P(=O)(O)O`, for which the Potency result in experiment [6] and in [8] was “inactive” in each case.

Consider `CC(=O)NBr`, for which the call in [1], in experiment [3], in experiment [4] and in experiment [7] was inactive. Moreover, the Potency result in experiment [2] and in experiment [6] was “inactive” throughout. The max response in experiment [5] is 10.7% (inactive).

Turning to `C[C@H](N)CN1CCc2ccc(Br)cc21`, the compound was called inactive in experiment [1], in experiment [3], in experiment [4] and in experiment [7]. Moreover, the Potency entry in experiment [2] and in [6] was “inactive” each time. Moreover, the Potency in experiment [5] is 7.43 µM (active). The same compound came in with a remaining parasite growth % (stronger effect = lower value) in experiment [9] of 99.2%. The activity, percent of control in experiment [10] came to 24.2%.

For `COc1ccc2c(c1O)-c1cccc3c1[C@@H](C2)N(C)CC3`, the outcome in [1], in experiment [3], in experiment [4] and in experiment [7] was inactive. The Potency entry in experiment [2] and in experiment [6] was “inactive” throughout. Besides, the max response in experiment [5] is 27.6% (inactive).

With `CN1C2CCC1CC(OC(c1ccccc1)c1ccccc1N)C2` (centres undefined), the result in experiment [1], in experiment [3], in experiment [4] and in experiment [7] was inactive. Further, the Potency entry in [2] and in experiment [6] was “inactive” throughout. In addition, the max response in experiment [5] is 17.7% (inactive).

For the compound `CP(=O)(O)C1=CCNCC1`, the compound was classed as inactive in [1], in [3], in experiment [4] and in experiment [7]. Also, the Potency entry in experiment [2] and in experiment [6] was “inactive” throughout. For the same compound, in experiment [5], the max response is 6.19% (inactive).

In the case of `Cc1c2ccncc2c(C)c2c1[nH]c1ccccc12`, the compound was classed as inactive in experiment [1], in [3], in [4] and in [7]. For the same compound, the Potency entry in experiment [2] and in experiment [6] was “inactive” in each case. Further, the Potency in [5] is 1.78 µM (active).

Take `C#CCN[C@H](C)Cc1ccccc1`: the compound was called inactive in [1], in experiment [3], in experiment [4] and in experiment [7]. The Potency entry in [2] and in experiment [6] was “inactive” throughout. For the same compound, the max response in experiment [5] was 19.2% (inactive).
